For 17 compounds, composite z-score and z-score results are on record in PubChem BioAssay.

The structures appear in SMILES notation. Calls of active or inactive are those of the source. Unless noted, no rule for the calls is given here.

Experiment [1] has as its system XIP peptide (Xip251-270) binding. Description: XIP fragment 251-270 binding compounds – biochemical, small-molecule microarray, fluorescence 635/667 nm, 0.1 µg/mL protein, primary screen (AID 1182). The note with it: fluorescent protein binding, 635 nm, higher = more signal, called active from +8 up or from −8 down.
In experiment [2] the test system is XIP peptide (Xip251-270). Description: compounds binding XIP fragment 251-270 – biochemical, small-molecule microarray, fluorescence 635/667 nm, 0.5 µg/mL protein, primary screen (AID 1183). The conditions noted are these: fluorescence 635 nm, higher = more signal.
Experiment [3] in a line: blood-stage malaria parasite viability loss – strain 3D7, DAPI fluorescence, 100 nL, primary screen (AID 1184).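 Also: parasites grown inside human red blood cells in medium with human serum.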 The conditions noted are these: P. falciparum 3D7 growth, 3 d, higher = more signal.
In experiment [4] the target is Homeobox protein Hox-A13 (Mus musculus) (UniProt Q62424). Description: disruptors of Hoxa13 oligonucleotide interaction – biochemical, fluorescence polarization, labeled oligonucleotide, primary screen (AID 1185). The note with it: Hoxa13:DNA binding, 15 min, higher = more signal, called active from +8 up or from −8 down. In general terms: Fluorescence polarisation rises when a labelled molecule tumbles more slowly, as on binding a larger partner.

Experiment [5] can be described thus: blockers of DNA damage checkpoint Chk1 activation – imaging, HeLa, hydroxyurea, phospho-Chk1 antibody, percent positive cells, primary screen (AID 1186). The conditions noted are these: hydroxyurea-induced phospho-Chk1 immunofluorescence imaging, higher = more signal.
A short description of experiment [6]: blockers of DNA damage checkpoint Chk1 activation – imaging, HeLa, hydroxyurea, phospho-Chk1 nuclear intensity, primary screen (AID 1187). The note with it: hydroxyurea-induced phospho-Chk1 immunofluorescence imaging, higher = more signal.

Sequence of Homeobox protein Hox-A13 (Mus musculus) (Q62424 whole entry, looked up): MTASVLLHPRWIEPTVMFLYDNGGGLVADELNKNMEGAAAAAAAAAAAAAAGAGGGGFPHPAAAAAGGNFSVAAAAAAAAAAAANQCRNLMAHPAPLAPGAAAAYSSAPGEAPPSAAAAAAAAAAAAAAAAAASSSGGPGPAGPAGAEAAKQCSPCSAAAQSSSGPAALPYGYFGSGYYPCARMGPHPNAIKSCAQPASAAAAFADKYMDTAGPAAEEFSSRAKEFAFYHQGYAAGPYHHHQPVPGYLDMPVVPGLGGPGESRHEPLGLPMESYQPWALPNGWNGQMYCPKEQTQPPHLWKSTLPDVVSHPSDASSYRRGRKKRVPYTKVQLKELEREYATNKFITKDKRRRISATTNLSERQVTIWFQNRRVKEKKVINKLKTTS

For `C=CC[C@]1(C(=O)OC)N=C(c2ccc(OCCCO)cc2)O[C@H]1c1ccccc1N=[N+]=[N-]`, the composite z-score was 1.61 (inactive) in experiment [1] and 0.867 in experiment [2]. Also, the z-score is -2.21 in experiment [3], -3.31 (inactive) in experiment [4], -0.179 (inactive) in experiment [5] and 0.059 (inactive) in experiment [6].

With `CC(C)C(=C=CC[C@@H](O)c1cccc(OCCO)c1)CCO`, the composite z-score in experiment [1] was 0.202 (inactive); in experiment [2], 0.42. For the same compound, the z-score in experiment [3] is -0.115; in experiment [4], -1.53 (inactive); in experiment [5], -0.19 (inactive); in experiment [6] it was 0.247 (inactive).

Turning to `COCCOC(=O)N1C(=O)[C@@]2(c3cc(C#CCC(C(=O)OC)C(=O)OC)ccc31)[C@H](C(N)=O)[C@H]1C(=O)O[C@H](c3ccccc3)[C@H](c3ccccc3)N1[C@@H]2c1ccc(OCCO)cc1`, the composite z-score was 0.572 (inactive) in experiment [1] and 0.813 in experiment [2]. The z-score is -2.07 in experiment [3], -0.183 (inactive) in experiment [4], -0.153 (inactive) in experiment [5] and 0.0973 (inactive) in experiment [6].

Take `CCCCC(=C=CC[C@H](O)c1ccc(OCCO)cc1)C[C@H](O)c1ccccn1`: the composite z-score was 0.575 (inactive) in experiment [1] and 0.645 in experiment [2]. Further, the z-score in experiment [3] was -0.593; in experiment [4], -5.18 (inactive); in experiment [5] it was 0.203 (inactive); in experiment [6] it was 0.451 (inactive).

For `CCCC=C(CCC)[C@@H](NS(=O)(=O)c1ccc(Cl)cc1)c1ccccc1`, the composite z-score in experiment [1] is -0.641 (inactive); in experiment [2], 0.36. Also, the z-score in experiment [3] is -1.11; in experiment [4] it was -1.87 (inactive); in experiment [5] it was 0.081 (inactive); in experiment [6] it was 0.268 (inactive).

`[N-]=[N+]=NCc1ccccc1C[C@@]1(C(=O)O)N=C(c2ccc(OCCCO)cc2)O[C@@H]1c1ccccc1CN=[N+]=[N-]`: the figures for the composite z-score in experiment [1] and in experiment [2] were 0.673 (inactive) and 0.512, respectively. Besides, the z-score was 0.107 in experiment [3], -5.11 (inactive) in experiment [4], -0.199 (inactive) in experiment [5] and -0.026 (inactive) in experiment [6].

In the case of `COCCOC(=O)N1C(=O)[C@@]2(c3cc(C#CC4(O)CCCCCC4)ccc31)[C@H](c1ccc(OCCO)cc1)N1[C@H](c3ccccc3)[C@H](c3ccccc3)OC(=O)[C@H]1[C@@H]2C(=O)N1CCCCCCC1`, the composite z-score in experiment [1] is 0.662 (inactive); in experiment [2] it was 0.743. Also, the z-score was -2.43 in experiment [3], -13.3 (active) in experiment [4], -0.0238 (inactive) in experiment [5] and 0.222 (inactive) in experiment [6].

Consider `N#Cc1ccc(C(O)C2C=CC3C(=O)N(c4ccccc4)C(=O)C3N2Nc2ccc([N+](=O)[O-])cc2)cc1` (configuration not stated), for which the results for the composite z-score in experiment [1] and in experiment [2] were 1.04 (inactive) and 0.807, respectively. In addition, the z-score in experiment [3] is -1.84; in experiment [4], -4.34 (inactive); in experiment [5], -0.138 (inactive); in experiment [6], -1.24 (inactive).

As to `COC(=O)[C@H](Cc1ccc(O)cc1)N1CC2=CCCC=C[C@@H]2[C@H]1[C@H](O)Cc1ccccc1`, the values for the composite z-score in experiment [1] and in experiment [2] were -0.0324 (inactive) and 0.419, respectively. Besides, the z-score in experiment [3] is -1.63; in experiment [4], -8.16 (active); in experiment [5], -1.09 (inactive); in experiment [6], -1.18 (inactive).

Take `Cc1ccc(S[C@]2(C(=O)NCCN3CCOCC3)CC(=O)N(C3CCCCC3)[C@@H]2c2ccc(CO)cc2I)cc1`: the composite z-score in experiment [1] was 0.825 (inactive); in experiment [2], 0.657. Besides, the z-score in experiment [3] is -1.92; in experiment [4], -5.68 (inactive); in experiment [5], 0.134 (inactive); in experiment [6] it was 0.114 (inactive).

With `NC(=O)N1C(=O)C2C(C1=O)C1C=C(CCCO)C2C(c2ccc(CN3CCCC3)cc2)N1Cc1cccc(OC(F)(F)F)c1` (configuration not stated), the composite z-score in experiment [1] was 0.106 (inactive); in experiment [2], -0.133. The z-score is -2.28 in experiment [3], -7.26 (inactive) in experiment [4], 0.0295 (inactive) in experiment [5] and 0.298 (inactive) in experiment [6].

Regarding `O=C1OCCC=C[C@H]2OC34C=CCN(c5ccc(Cl)cc5)C(=O)[C@H]3N(CCO)C(=O)[C@@H]4C12` (some centres not stated), the composite z-score is -0.379 (inactive) in experiment [1] and 0.561 in experiment [2]. In addition, the z-score in experiment [3] is -0.136; in experiment [4] it was -5.37 (inactive); in experiment [5], -0.399 (inactive); in experiment [6] it was -0.576 (inactive).

With `C=CCC(OC(C)=O)[C@@H]1[C@@H](N(Cc2ccc(-c3ccccc3)cc2)C(=O)c2ccc(C)cc2)c2cc(OCCCO)ccc2N1C(=O)c1ccc2ccccc2c1` (some centres not stated), the composite z-score in experiment [1] is -0.654 (inactive); in experiment [2] it was -0.354. Further, the z-score in experiment [3] was -1.26; in experiment [4], -0.819 (inactive); in experiment [5], -0.363 (inactive); in experiment [6], -0.221 (inactive).

As to `C=CCC(OC(C)=O)[C@@H]1[C@@H](N(Cc2ccc(-c3cccc(C(F)(F)F)c3)o2)C(=O)Cc2ccc(F)cc2)c2cc(OCCCO)ccc2N1C(=O)c1ccc2ccccc2c1` (some centres not stated), the composite z-score in experiment [1] is -0.502 (inactive); in experiment [2], -0.669. For the same compound, the z-score in experiment [3] was -0.681; in experiment [4], -1.3 (inactive); in experiment [5], 0.627 (inactive); in experiment [6], 0.835 (inactive).

In the case of `COc1ccc([Si](C)(C)[C@H]2[C@H](CC(=O)N3Cc4ccccc4C[C@H]3CO)O[C@@]3(C(=O)N(Cc4cccc(N5C(=O)c6cccc7cccc5c67)c4)c4ccccc43)[C@@H]2C)cc1`, the values for the composite z-score in experiment [1] and in experiment [2] were 0.14 (inactive) and 0.802, respectively. In addition, the z-score in experiment [3] is -2.45; in experiment [4], -2.56 (inactive); in experiment [5], -0.887 (inactive); in experiment [6], -0.153 (inactive).

For the compound `COc1ccc(C(O)C2C=CC3C(=O)N(C)C(=O)C3N2Nc2ccc([N+](=O)[O-])cc2[N+](=O)[O-])cc1OCc1ccccc1` (configuration not stated), the composite z-score in experiment [1] was -0.237 (inactive); in experiment [2] it was 0.753. For the same compound, the z-score is 0.664 in experiment [3], -2.98 (inactive) in experiment [4], 0.47 (inactive) in experiment [5] and 0.219 (inactive) in experiment [6].

`CCCCC(O)C1C=CC2C(=O)N(C)C(=O)C2N1Nc1ccccc1` (configuration not stated): the values for the composite z-score in experiment [1] and in experiment [2] were -0.141 (inactive) and 0.0092, respectively. Moreover, the z-score in experiment [3] was -0.286; in experiment [4], -4.23 (inactive); in experiment [5], 0.342 (inactive); in experiment [6] it was -0.0493 (inactive).
